Data taken from PubChem BioAssay AID1845227 (National Center for Advancing Translational Sciences (NCATS), 2023).
Results filed as inconclusive are left out. Active and inactive are the calls of the source. The call rests on the fitted dose curve; in most records, active means well fitted inhibition curve with a large enough effect; inconclusive means small, poorly fitted or top-dose-only effect; inactive means no such curve, though single readings can be large or run the other way.

biological target: Luciferin 4-monooxygenase (Photinus pyralis) (UniProt P08659); assay: Confirmatory firefly luciferase (FLuc) qHTS assay for identification of artifact compounds; settings: purified FLuc enzyme, luminescence, 5 min; series mostly up to 38.9 µM
Summary of the method: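 Compounds were preincubated 15 min at room temperature with 10 uM D-luciferin and 10 uM ATP in Tris acetate pH 7.6. 10 nM Photinus pyralis luciferase was then added, and luminescence was read after 5 min.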

Potency, inactive:
CCCCN(C)CCCNC(=O)CN1C(=O)COc2ccc(S(=O)(=O)N3CCC(C)CC3)cc21, COc1ccc(-c2c3c(=O)n(C)c(=O)n(C)c3c3n2-c2ccccc2NC3c2ccccc2OC)cc1 (centres undefined), CCOC(=O)c1c(S(=O)(=O)N2CCCC(C(=O)Nc3cccc(C)n3)C2)c(C)n(C)c1C (centres undefined), NC(=O)c1ccc(-c2noc(-c3cccc(Cl)c3)n2)cc1, Cc1ccc(CNS(=O)(=O)c2ccc(-c3cc(C(F)(F)F)on3)s2)cc1, CC1CCN(c2nc3ccccc3nc2SCC(=O)Nc2ccccc2C(C)C)CC1, COc1ccc(NC(=O)Cn2c(=O)n(CCc3ccccc3)c(=O)c3c4c(sc32)CCCC4)cc1, O=C(C1CCC(CNS(=O)(=O)c2cccc3cccnc23)CC1)N1CCCCC1 (centres undefined), CCc1cccc(NC(=O)C2CCC(CNS(=O)(=O)c3csc(C(N)=O)c3)CC2)c1 (centres undefined), Cc1cc(C)n2ncc(C(=O)Nc3ccc(-c4cn[nH]c4)cc3)c2n1, COc1ccc(-c2nnc3n2N=C(c2cc(OC)ccc2OC)CS3)c(OC)c1, O=C(Nc1ccc(Oc2ccccc2)cc1)Nc1nnc(-c2ccncc2)s1, Cc1ccccc1CNC(=O)C(C)N(c1ccccc1)S(C)(=O)=O (centres undefined), C[C@H](NC(c1ccc(F)cc1)c1ccc2cccnc2c1O)c1ccccc1 (some centres undefined), O=S(=O)(Nc1cccc2cccnc12)c1ccccc1, O=c1cc(-c2ccc(O)cc2)oc2cc(O[C@H]3OC(CO)C(O)C(O)C3O)cc(O)c12 (some centres undefined), Cc1ccc(C2C=C(c3ccccc3)Nc3nc(NS(=O)(=O)c4ccccc4)nn32)cc1 (centres undefined), Nc1nc2nc(-c3ccc(Cl)cc3)cc(C(F)(F)F)n2n1, CC(=O)Nc1sc2c(c1-c1ccc(Cl)cc1)CCNC2, CN(C)[C@@H]1C(=O)C(C(=O)NCN2CCCC2)C(=O)[C@@]2(O)C(=O)C3C(=O)c4c(O)cccc4[C@@](C)(O)[C@H]3C[C@@H]12 (some centres undefined), Cn1c(=O)[nH]c2cc(-c3noc(-c4cccc(Cl)c4)n3)ccc21, CCC(=O)N1CCCc2cc(S(=O)(=O)N3CCC(C(=O)Nc4ccccc4CC)CC3)ccc21, O=c1cc(-c2ccc(O)c(O)c2)oc2cc(O[C@@H]3O[C@@H](CO)[C@@H](O)[C@@H](O)[C@H]3O)cc(O)c12, O=C(O)C1CC2CCCCC2N1C(=O)c1ccc(Cl)cc1 (centres undefined), COc1ccc(CNC(=O)C(C)n2nc(C)c3c(C)n(-c4ccccc4)nc3c2=O)c(OC)c1 (centres undefined), Cc1ccc(NC(=O)c2sc3ncn(Cc4cccc(F)c4)c(=O)c3c2C)c(Br)c1, Cc1c(Cl)cccc1NC(=O)c1cccc(NC(=O)N2CCSc3ncccc32)c1, COc1ccc(-c2noc(N3CCC(C(=O)N4CCN(c5cccc(C)c5C)CC4)CC3)n2)cc1, COCCn1c(C)cc(O)c(C(c2ccc(OC)cc2)N2CCN(c3ccccc3)CC2)c1=O (centres undefined), CCCCN(CCCC)C(=O)c1cc2c(=O)n3ccccc3nc2s1, CCCc1cc(=O)[nH]c(Nc2cc(C)ccc2OC)n1, CC1(C)OC2CC(=O)OCC23C1CC(=O)C1(C)C3CC[C@@]2(C)[C@H](c3ccoc3)OC(=O)C3OC312 (some centres undefined), c1cc(CNc2ccnc(-c3ccc4c(c3)OCO4)n2)ccn1, CN[C@@H]1[C@@H](O[C@H]2O[C@H](CO)[C@@H](N)[C@H](O)[C@H]2O)O[C@H]2C[C@@H](N)[C@@H](O[C@H]3[C@H](O)[C@@H](O)[C@H](N)C[C@@H]3N)O[C@@H]2[C@@H]1O
